# From the supplement of paper PMC7156485
# Key:
# Settings in all cases: concentration: 10 µM; 24 h
# [1] = tested on: HCC1569; experiment: cell number relative to DMSO (% of DMSO); higher = more cells (less growth inhibition / toxicity)
# Procedure, shortened: (§1)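 Treatment: HCC1569 and TDF cells, 800 per well in 384-well plates with RPMI and 10% FBS, were given compounds at 10 µM for 24 h at 37 °C, in triplicate. Readout: after 3.7% formaldehyde fixation, cells were stained with a rabbit anti-H1.0 antibody, an AlexaFluor 647 secondary and DAPI. Reported values are H1.0 nuclear intensity or cell number as percent of the plate control, taken as the median of replicates, with positional smoothing for HCC1569.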
# [2] = tested on: TDF; experiment: as above
# Procedure, shortened: as §1
# [3] = tested on: TDF; experiment: H1.0 immunofluorescence intensity relative to DMSO (% of DMSO); higher = stronger H1.0 induction, active = 120 or more
# Procedure, shortened: as §1
# [4] = tested on: HCC1569; experiment: H1.0 immunofluorescence intensity relative to DMSO (% of DMSO); higher = stronger H1.0 induction, active = 140 or more
# Procedure, shortened: as §1
# 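Wherever H1.0 immunofluorescence intensity relative to DMSO is given: TDF is a line of transformed human dermal fibroblasts of mesenchymal origin.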
# 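Wherever cell number relative to DMSO is given: TDF denotes transformed human dermal fibroblasts of mesenchymal origin.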
Structure (SMILES),cell number [1],cell number [2],H1.0 immunofluorescence intensity [3],H1.0 immunofluorescence intensity [4]
O=C(Oc1ccc([N+](=O)[O-])cc1)N1CCN(Cc2cccc(Oc3ccccc3)c2)CC1 [4-nitrophenyl 4-(3-phenoxybenzyl)-1-piperazinecarboxylate],97.4,104,101 (inactive),105 (inactive)
CN1CC(C(=O)NC2(C)OC3(O)C4CCCN4C(=O)C(Cc4ccccc4)N3C2=O)C=C2c3cccc4[nH]cc(c34)CC21 (configuration not stated) [Ergotamine],97.8,108,95.3 (inactive),106 (inactive)
"O=[N+]([O-])c1cc(O)c(O)c([N+](=O)[O-])c1 [3,5-Dinitrocatechol]",98.6,107,99.9 (inactive),97.9 (inactive)
Clc1ccc(C(c2ccc(Cl)cc2)n2cc[n+](CC(OCc3ccc(Cl)cc3Cl)c3ccc(Cl)cc3Cl)c2)cc1.[Cl-] (configuration not stated) [Calmidazolium chloride],17.8,0.84,,95.3 (inactive)
"C[N+]1([O-])C2CC(OC(=O)C(CO)c3ccccc3)CC1C1OC12 (single isomer, unassigned; (-)) [(-)-Scopolamine N-oxide]",96.4,105,99.4 (inactive),102 (inactive)
CC=C1CN2CCC34C(=C(CC=O)C1CC23)Nc1ccccc14 (configuration not stated) [Norfluorocurarine],100,104,97.8 (inactive),96.3 (inactive)
CCN1CC2(COC)C(O)CC(OC)C34C5CC6(O)C(OC)C(O)C(OC(C)=O)(C5C6OC(=O)c5ccccc5)C(C(OC)C23)C14 (configuration not stated) [Aconitine],99.9,97.3,96.5 (inactive),94.5 (inactive)
